Data on 1 sequence can be found in publication PMC7862700, “An all-to-all approach to the identification of sequence-specific readers for epigenetic DNA modifications on cytosine”.

Test in all cases: DAPPL (digital affinity profiling via proximity ligation, sequencing); 10 mM Tris-HCl pH 7.5, 50 mM NaCl, 1 mM DTT, 4% glycerol, room temperature, 30 min; GST-TFs on glutathione beads, 16-mer random dsDNA library, 0.1% formaldehyde crosslink after washing; high values mean tight binding
For one experiment, the target named is T1, FEV (Homo sapiens, UniProt Q99581 1-238).
T1 sequence: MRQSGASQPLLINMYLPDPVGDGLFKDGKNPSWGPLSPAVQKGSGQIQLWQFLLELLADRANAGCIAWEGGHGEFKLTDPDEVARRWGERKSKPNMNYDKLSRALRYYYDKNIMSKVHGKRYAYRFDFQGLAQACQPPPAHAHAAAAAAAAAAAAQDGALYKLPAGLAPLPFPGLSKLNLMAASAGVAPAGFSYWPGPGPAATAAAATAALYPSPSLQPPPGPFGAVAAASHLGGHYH
The note with it: protein: recombinant; tags: N-terminal GST; dsDNA, one strand shown. Summed up: (§1)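 Yeast served to express human transcription factors as GST fusions, which were then captured on glutathione beads and labelled with DNA barcodes. Pooled with a tag-only sample, they were incubated with 200 nmole of a 16-mer random double-stranded DNA library for 30 min at room temperature in Tris/NaCl/DTT/glycerol buffer, washed, crosslinked with 0.1% formaldehyde, ligated by proximity, amplified by PCR and sequenced. Dividing each hexamer's read frequency for a factor by its frequency for the tag-only sample gives the binding signal.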

Another experiment deals with ETV5 (Homo sapiens, UniProt P41161 1-510). The following applies: protein: recombinant; tags: N-terminal GST; dsDNA, one strand shown. Summed up: as §1
The next experiment addresses HSF1 (Homo sapiens, UniProt Q00613 1-529). The note with it: protein: recombinant; tags: N-terminal GST; chain copies: 3; dsDNA, one strand shown. Summed up:
as §1

The target in a further experiment is T2, SPIC (Homo sapiens, UniProt Q8N5J4 1-248).
T2 sequence: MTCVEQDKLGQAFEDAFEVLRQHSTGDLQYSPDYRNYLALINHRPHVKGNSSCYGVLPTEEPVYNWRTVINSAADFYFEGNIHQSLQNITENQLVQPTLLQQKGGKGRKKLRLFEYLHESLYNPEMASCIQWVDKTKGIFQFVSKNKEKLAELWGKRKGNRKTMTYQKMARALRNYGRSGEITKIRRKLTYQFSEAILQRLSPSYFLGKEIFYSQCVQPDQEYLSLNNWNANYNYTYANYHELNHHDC
The following applies: protein: recombinant; tags: N-terminal GST; dsDNA, one strand shown. Summed up:
as §1

Another experiment concerns the target ELF4 (Homo sapiens, UniProt Q99607 1-663). The following applies: protein: recombinant; tags: N-terminal GST; dsDNA, one strand shown. Summed up:
as §1

Another experiment has as its target T3, ELK4 (Homo sapiens, UniProt P28324-2 1-405).
T3 sequence: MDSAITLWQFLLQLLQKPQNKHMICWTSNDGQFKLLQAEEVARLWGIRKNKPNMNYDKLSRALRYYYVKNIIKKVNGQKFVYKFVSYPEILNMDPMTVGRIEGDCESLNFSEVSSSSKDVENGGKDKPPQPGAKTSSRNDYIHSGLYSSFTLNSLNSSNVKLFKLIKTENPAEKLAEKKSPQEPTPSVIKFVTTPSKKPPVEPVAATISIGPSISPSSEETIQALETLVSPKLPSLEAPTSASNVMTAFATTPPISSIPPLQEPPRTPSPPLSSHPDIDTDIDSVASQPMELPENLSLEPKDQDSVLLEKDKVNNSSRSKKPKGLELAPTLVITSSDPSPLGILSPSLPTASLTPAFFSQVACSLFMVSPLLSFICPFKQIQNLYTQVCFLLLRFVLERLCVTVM
The note with it: protein: recombinant; tags: N-terminal GST; dsDNA, one strand shown. Summed up:
as §1

For another experiment, the target named is T4, ETV2 (Homo sapiens, UniProt O00321 1-342).
T4 sequence: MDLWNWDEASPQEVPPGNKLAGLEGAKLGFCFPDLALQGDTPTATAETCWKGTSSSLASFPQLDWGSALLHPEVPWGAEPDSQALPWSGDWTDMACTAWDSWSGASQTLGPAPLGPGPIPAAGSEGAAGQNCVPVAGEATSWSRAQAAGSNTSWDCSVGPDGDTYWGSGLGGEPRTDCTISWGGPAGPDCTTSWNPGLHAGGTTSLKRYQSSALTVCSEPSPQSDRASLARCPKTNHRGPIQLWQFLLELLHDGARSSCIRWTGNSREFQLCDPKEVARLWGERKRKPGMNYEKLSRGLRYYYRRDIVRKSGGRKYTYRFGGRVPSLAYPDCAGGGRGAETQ
The note with it: protein: recombinant; tags: N-terminal GST; dsDNA, one strand shown. Summed up:
as §1

In a further experiment the target is T5, ELF3 (Homo sapiens, UniProt P78545 1-371).
T5 sequence: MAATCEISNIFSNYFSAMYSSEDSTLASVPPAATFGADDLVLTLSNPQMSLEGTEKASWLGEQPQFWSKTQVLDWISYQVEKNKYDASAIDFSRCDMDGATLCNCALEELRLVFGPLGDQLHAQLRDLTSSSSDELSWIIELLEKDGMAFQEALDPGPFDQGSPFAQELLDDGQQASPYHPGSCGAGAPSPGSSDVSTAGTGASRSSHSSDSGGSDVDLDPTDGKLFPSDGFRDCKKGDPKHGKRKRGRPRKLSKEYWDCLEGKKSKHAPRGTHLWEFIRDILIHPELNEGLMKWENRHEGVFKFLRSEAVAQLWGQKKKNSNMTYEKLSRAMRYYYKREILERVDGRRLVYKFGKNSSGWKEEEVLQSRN
The note with it: protein: recombinant; tags: N-terminal GST; dsDNA, one strand shown. Summed up:
as §1

The target in a further experiment is CRX (Homo sapiens, UniProt O43186 1-299). The following applies: protein: recombinant; tags: N-terminal GST; dsDNA, one strand shown. Summed up:
as §1

In a further experiment the target is ETV1 (Homo sapiens, UniProt P50549 1-477). The note with it: protein: recombinant; tags: N-terminal GST; dsDNA, one strand shown. Summed up:
as §1

The next experiment concerns the target T6, ERF (Homo sapiens, UniProt P50548 1-548).
T6 sequence: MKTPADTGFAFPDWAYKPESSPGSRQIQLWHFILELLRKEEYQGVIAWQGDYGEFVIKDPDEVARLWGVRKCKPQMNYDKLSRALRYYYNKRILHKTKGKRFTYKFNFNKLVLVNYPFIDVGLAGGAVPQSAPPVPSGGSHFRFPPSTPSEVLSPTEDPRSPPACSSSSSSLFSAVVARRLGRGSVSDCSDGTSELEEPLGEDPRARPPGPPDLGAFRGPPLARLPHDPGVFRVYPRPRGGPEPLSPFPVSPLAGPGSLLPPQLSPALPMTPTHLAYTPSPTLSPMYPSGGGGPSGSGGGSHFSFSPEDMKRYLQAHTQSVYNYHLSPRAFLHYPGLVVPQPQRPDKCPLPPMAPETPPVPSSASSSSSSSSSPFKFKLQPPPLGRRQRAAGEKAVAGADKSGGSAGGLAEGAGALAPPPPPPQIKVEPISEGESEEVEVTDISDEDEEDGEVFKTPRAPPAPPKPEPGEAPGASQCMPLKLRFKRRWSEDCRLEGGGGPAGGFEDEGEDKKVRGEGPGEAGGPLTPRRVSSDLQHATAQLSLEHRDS
The following applies: protein: recombinant; tags: N-terminal GST; dsDNA, one strand shown. Summed up:
as §1

A further experiment concerns the target T7, ETV3L (Homo sapiens, UniProt Q6ZN32 1-361).
T7 sequence: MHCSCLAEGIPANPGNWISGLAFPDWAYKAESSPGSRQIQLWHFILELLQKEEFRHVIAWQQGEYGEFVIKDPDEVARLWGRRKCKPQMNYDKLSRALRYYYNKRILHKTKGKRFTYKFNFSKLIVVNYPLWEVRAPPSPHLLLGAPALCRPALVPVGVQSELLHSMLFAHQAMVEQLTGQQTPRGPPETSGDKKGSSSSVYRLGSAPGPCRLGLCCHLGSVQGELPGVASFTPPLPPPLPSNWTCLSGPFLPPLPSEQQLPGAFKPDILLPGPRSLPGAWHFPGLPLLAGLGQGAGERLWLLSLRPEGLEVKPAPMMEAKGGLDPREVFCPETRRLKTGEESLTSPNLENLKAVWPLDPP
The following applies: protein: recombinant; tags: N-terminal GST; dsDNA, one strand shown. Summed up: as §1

A further experiment concerns the target T8, ETS2 (Homo sapiens, UniProt P15036 1-469).
T8 sequence: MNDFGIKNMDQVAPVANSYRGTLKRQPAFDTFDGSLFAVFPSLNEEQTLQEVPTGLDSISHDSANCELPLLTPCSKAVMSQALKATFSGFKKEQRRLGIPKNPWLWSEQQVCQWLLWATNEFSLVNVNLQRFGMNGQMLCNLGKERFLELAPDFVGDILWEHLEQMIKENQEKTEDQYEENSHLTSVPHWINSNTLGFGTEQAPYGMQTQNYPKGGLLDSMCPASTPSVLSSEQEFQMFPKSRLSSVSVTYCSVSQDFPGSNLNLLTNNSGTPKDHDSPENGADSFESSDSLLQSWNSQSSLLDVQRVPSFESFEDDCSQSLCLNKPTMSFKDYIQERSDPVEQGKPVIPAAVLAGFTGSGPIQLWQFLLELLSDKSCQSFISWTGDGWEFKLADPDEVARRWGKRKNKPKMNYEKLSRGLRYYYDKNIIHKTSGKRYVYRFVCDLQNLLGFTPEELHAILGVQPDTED
The following applies: protein: recombinant; tags: N-terminal GST; dsDNA, one strand shown. Summed up:
as §1

In a further experiment the target is T9, SPDEF (Homo sapiens, UniProt O95238 1-335).
T9 sequence: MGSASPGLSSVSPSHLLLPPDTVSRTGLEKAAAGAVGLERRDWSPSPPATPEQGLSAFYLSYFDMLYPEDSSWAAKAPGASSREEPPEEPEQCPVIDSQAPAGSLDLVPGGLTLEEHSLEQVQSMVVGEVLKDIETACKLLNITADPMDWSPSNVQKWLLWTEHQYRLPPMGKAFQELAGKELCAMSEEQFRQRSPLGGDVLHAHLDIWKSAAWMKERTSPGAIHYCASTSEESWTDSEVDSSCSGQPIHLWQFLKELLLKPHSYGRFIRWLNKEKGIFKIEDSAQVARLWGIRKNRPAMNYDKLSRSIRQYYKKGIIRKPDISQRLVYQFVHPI
The note with it: protein: recombinant; tags: N-terminal GST; dsDNA, one strand shown. Summed up: as §1

The target of a further experiment is T10, ETV7 (Homo sapiens, UniProt Q9Y603 1-341).
T10 sequence: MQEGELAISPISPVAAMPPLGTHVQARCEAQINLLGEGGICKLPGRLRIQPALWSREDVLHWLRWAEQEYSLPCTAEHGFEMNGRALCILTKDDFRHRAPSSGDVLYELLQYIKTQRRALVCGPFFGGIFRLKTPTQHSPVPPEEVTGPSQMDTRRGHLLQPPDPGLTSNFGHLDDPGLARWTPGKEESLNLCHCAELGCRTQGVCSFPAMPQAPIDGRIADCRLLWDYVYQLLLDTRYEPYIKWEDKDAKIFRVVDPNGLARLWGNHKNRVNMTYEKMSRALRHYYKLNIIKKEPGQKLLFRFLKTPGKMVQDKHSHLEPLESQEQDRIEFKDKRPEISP
The following applies: protein: recombinant; tags: N-terminal GST; dsDNA, one strand shown. Summed up: as §1

The next experiment concerns the target T11, ELF5 (Homo sapiens, UniProt Q9UKW6-2 1-255).
T11 sequence: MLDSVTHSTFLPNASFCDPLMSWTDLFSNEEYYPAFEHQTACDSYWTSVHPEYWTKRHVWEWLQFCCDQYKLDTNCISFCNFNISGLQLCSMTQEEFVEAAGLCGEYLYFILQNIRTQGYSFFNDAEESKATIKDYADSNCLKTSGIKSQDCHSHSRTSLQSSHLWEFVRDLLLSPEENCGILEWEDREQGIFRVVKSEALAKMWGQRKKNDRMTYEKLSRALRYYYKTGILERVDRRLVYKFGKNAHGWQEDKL
The note with it: protein: recombinant; tags: N-terminal GST; dsDNA, one strand shown. Summed up:
as §1

The next experiment addresses T12, ETV3 (Homo sapiens, UniProt P41162-2 1-143).
T12 sequence: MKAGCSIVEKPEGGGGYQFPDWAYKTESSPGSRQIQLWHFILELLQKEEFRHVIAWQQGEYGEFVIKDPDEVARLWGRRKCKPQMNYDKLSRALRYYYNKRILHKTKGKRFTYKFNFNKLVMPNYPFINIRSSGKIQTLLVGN
The note with it: protein: recombinant; tags: N-terminal GST; dsDNA, one strand shown. Summed up:
as §1

Another experiment deals with ETV6 (Homo sapiens, UniProt P41212 1-452). The following applies: protein: recombinant; tags: N-terminal GST; dsDNA, one strand shown. Summed up:
as §1

Sequence of ETV6 (P41212 whole entry): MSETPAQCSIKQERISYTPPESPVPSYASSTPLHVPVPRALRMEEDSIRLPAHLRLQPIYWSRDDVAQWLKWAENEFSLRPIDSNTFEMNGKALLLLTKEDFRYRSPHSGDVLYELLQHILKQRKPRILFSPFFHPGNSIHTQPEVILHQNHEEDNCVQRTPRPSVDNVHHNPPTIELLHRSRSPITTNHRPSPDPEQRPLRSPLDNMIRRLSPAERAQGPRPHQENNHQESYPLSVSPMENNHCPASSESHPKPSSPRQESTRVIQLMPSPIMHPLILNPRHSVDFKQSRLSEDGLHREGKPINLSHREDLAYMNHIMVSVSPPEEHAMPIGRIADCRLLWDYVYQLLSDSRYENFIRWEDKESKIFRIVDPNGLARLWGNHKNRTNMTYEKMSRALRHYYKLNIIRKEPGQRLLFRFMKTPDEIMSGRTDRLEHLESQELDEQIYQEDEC
Sequence of CRX (O43186 whole entry): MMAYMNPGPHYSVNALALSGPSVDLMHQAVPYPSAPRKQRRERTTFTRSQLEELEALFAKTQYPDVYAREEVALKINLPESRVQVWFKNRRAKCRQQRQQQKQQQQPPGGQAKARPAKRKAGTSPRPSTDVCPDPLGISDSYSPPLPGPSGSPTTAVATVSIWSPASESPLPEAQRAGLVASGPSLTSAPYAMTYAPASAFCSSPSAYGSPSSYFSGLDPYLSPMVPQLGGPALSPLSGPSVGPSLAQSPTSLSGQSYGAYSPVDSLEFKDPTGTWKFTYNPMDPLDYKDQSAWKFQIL
Sequence of ETV5 (P41161 whole entry): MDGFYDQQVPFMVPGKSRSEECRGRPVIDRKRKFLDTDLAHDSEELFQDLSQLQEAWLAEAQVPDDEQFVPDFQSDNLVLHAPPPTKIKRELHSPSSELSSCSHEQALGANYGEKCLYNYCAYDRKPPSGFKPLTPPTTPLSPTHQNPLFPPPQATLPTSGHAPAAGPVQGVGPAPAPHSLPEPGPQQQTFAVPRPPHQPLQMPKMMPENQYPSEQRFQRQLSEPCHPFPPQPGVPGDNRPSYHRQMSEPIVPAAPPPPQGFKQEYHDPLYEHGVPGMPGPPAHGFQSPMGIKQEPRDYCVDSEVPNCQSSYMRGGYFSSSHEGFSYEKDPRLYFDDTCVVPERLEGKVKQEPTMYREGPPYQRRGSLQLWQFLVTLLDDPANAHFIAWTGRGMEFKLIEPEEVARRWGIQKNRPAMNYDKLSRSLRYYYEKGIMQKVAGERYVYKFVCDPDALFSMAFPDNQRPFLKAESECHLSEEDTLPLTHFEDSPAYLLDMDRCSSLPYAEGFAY
Sequence of ETV1 (P50549 whole entry): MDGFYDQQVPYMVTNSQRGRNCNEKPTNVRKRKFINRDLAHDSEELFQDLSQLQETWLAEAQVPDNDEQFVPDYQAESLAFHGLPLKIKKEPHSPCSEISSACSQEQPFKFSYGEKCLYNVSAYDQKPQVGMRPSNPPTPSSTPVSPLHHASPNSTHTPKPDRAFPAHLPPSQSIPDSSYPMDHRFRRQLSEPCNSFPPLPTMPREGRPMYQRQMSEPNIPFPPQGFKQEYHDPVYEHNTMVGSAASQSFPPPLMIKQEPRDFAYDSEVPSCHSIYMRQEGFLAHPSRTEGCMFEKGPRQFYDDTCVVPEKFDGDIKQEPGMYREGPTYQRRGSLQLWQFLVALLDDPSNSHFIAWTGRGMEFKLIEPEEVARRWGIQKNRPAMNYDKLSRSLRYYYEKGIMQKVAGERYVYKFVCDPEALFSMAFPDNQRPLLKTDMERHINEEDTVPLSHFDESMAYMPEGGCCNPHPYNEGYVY
Sequence of ELF4 (Q99607 whole entry): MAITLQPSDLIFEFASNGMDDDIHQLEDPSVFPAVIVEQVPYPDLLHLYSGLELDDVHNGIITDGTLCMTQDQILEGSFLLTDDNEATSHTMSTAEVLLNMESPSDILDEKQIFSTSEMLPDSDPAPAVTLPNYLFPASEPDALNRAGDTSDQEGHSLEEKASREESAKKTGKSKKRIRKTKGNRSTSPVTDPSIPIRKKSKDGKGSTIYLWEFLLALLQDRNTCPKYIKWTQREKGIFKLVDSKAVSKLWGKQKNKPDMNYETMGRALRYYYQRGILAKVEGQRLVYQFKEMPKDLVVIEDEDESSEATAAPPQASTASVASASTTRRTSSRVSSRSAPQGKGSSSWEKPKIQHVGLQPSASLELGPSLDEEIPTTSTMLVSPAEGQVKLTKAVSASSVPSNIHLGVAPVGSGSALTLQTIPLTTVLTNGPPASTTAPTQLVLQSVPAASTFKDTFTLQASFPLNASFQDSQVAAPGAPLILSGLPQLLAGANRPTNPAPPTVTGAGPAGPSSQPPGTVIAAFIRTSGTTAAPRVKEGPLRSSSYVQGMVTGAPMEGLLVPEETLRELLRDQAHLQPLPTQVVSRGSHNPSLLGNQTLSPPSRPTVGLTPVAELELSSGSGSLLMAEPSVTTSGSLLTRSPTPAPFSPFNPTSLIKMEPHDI
Sequence of HSF1 (Q00613 whole entry): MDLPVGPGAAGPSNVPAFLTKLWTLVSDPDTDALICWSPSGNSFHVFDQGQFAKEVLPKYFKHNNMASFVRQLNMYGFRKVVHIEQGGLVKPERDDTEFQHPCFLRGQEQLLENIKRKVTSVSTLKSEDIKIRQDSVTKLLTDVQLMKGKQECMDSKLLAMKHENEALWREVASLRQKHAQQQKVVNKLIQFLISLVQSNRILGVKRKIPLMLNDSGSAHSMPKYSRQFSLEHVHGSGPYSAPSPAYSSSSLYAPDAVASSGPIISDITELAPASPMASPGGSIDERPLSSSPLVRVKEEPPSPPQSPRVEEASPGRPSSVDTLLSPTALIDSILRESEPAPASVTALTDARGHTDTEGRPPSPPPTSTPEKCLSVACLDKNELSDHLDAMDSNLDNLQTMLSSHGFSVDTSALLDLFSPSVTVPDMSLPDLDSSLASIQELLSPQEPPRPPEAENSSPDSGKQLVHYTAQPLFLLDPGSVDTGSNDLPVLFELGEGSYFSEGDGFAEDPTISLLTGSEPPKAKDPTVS

With TGCTAT, the binding signal was 1.39 fold enrichment (6-mer frequency, TF over GST control) in the experiment with FEV; 1.43 fold enrichment (6-mer frequency, TF over GST control) with ETV5; 1.22 fold enrichment (6-mer frequency, TF over GST control) in the experiment with HSF1; 1.37 fold enrichment (6-mer frequency, TF over GST control) with SPIC; 1.37 fold enrichment (6-mer frequency, TF over GST control) in the experiment with ELF4; 1.57 fold enrichment (6-mer frequency, TF over GST control) with ELK4. In addition, the binding signal in the experiment with ETV2 was 1.71 fold enrichment (6-mer frequency, TF over GST control); with ELF3 it was 1.6 fold enrichment (6-mer frequency, TF over GST control); with CRX it was 1.3 fold enrichment (6-mer frequency, TF over GST control); with ETV1 it was 1.31 fold enrichment (6-mer frequency, TF over GST control); with ERF, 1.33 fold enrichment (6-mer frequency, TF over GST control); with ETV3L it was 1.4 fold enrichment (6-mer frequency, TF over GST control). The binding signal with ETS2 is 1.52 fold enrichment (6-mer frequency, TF over GST control); with SPDEF it was 1.48 fold enrichment (6-mer frequency, TF over GST control); with ETV7, 1.43 fold enrichment (6-mer frequency, TF over GST control); with ELF5, 1.33 fold enrichment (6-mer frequency, TF over GST control); with ETV3 it was 1.45 fold enrichment (6-mer frequency, TF over GST control); with ETV6, 1.38 fold enrichment (6-mer frequency, TF over GST control).
